Measurements taken from PubChem BioAssay (NCATS).
Results filed as inconclusive are left out. Entries that show only a call come without a potency. Active and inactive are the calls of the source. Unless noted, calls follow the shape of the dose curve; as a rule, active = well fitted curve in the direction sought with a large enough effect; inconclusive = small, poorly fitted or top-dose-only effect, or another doubt; inactive = no such curve, though single readings can be large; an effect the other way counts as inactive or inconclusive.

Experiments:
[1] = S16 Schwann cell PMP22 intronic element beta-lactamase assay (AID 624044; calls by dose curve; also: potency is read from the fitted curve at half-maximal effect; nearly all actives have a fitted effect of over 15% in size)
Procedure, shortened: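 Beta-lactamase reporter under a PMP22 intronic regulatory element in stable S16 rat Schwann cells; 24 h compound exposure. 460 nm blue signal normalized between DMSO (0%) and potassium clavulanate, with 535 nm FRET tracking viability; curves classed by r2 and response.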

[2] = AP1 Signaling Pathway (AID 357; active = well fitted curve in either direction with a large enough effect, not every such curve was filed as active)
Procedure, shortened: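 ME-180 cells with beta-lactamase reporter under AP-1 response element, stimulated with EC50 EGF; compounds tested in titration series, 5 h at 37 °C. CCF4 substrate added 2.5 h at room temperature; 460/530 nm emission ratio gave %activity and AC50.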

[3] = Stat Signaling Pathway (AID 446; active = well fitted curve in either direction with a large enough effect, not every such curve was filed as active;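 also: ME-180 cervical cancer cells given 40 pM IL-6 alongside compound; SIE-controlled beta-lactamase reporter measured as 460/530 nm FRET emission ratio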)
Procedure, shortened: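 Compound effects on IL-6-induced STAT reporter activity were measured in ME-180 cells. After overnight culture, cells were co-treated with 40 pM IL-6 for 5 hrs before beta-lactamase substrate loading at room temperature.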

[4] = target: 3',5'-cyclic-AMP phosphodiesterase 4B (Homo sapiens) (UniProt Q07343); assay: qHTS Assay for Inhibitors of PDE-IV (AID 607; active = well fitted activation curve with a large enough effect in the main read-out, with a control signal flat, not every such curve was filed as active)
3',5'-cyclic-AMP phosphodiesterase 4B (Homo sapiens), sequence (Q07343 whole entry, looked up): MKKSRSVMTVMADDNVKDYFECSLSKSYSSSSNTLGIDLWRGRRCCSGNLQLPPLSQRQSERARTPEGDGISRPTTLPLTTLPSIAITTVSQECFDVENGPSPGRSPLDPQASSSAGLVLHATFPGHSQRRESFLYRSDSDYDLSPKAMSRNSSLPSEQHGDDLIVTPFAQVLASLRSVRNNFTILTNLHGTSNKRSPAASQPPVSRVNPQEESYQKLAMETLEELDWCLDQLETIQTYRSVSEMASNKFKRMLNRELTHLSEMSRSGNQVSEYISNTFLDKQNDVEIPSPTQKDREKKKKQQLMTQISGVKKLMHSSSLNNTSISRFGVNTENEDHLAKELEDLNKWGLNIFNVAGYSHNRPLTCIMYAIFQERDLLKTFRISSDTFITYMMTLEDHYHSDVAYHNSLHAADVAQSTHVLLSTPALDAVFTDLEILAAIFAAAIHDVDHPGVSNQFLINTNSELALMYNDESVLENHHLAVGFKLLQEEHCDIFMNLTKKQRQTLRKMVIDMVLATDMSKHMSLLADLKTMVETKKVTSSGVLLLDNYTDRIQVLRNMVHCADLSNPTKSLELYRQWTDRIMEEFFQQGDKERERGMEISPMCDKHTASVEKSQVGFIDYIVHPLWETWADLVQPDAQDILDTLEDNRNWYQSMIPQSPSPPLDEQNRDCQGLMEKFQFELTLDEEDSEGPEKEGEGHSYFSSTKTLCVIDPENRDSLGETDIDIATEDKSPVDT
Procedure, shortened: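 ACTOne HEK293 cells carry a modified cAMP-gated CNG channel and express endogenous PDE4; plated 1000 cells/well, compounds up to 22.9 uM final. Membrane-potential dye fluorescence (ex 535/em 590) was read; parental cells received 10 uM forskolin + 100 uM RO 20-1724.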

[5] = target: Guanine nucleotide-binding protein G(i) subunit alpha-1 (Homo sapiens) (UniProt P63096); assay: qHTS Assay for Inhibitors of RGS12 GoLoco Motif Activity (Green Fluorophore) (AID 879);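 also: negative values mean loss of peptide binding seen as reduced polarization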
Guanine nucleotide-binding protein G(i) subunit alpha-1 (Homo sapiens), sequence (P63096 whole entry, looked up): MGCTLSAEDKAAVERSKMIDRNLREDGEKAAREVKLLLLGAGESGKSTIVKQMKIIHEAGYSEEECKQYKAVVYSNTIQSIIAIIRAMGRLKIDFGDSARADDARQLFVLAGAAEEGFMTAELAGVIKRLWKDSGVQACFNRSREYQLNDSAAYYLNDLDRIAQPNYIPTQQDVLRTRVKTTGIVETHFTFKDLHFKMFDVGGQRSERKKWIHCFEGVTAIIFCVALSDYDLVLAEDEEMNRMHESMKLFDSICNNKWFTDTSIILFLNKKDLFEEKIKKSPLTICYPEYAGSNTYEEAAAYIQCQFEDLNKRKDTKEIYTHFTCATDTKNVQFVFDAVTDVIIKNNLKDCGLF
Procedure, shortened: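 A drop in FITC polarization marked displacement of the FITC-tagged RGS12 GoLoco peptide (10 nM) from Gαi1 (50 nM). Compounds were incubated 10 min at room temperature in Tris pH 7.5 buffer containing 150 mM NaCl, 0.1 mM GDP and 0.05% NP40; unlabeled peptide titration served as control.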

[6] = qHTS Assay for Identification of Small Molecule Antagonists for NFkB Signaling Pathway (AID 895; active = well fitted inhibition curve with a large enough effect in the signal ratio, with a control signal flat, not every such curve was filed as active; the % refers to the signal ratio)
Procedure, shortened: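 Beta-lactamase reporter read-out (460 and 530 nm emission ratio, 405 nm excitation, 2 hrs substrate loading RT) after 5 hr stimulation with 10 pM TNF alpha in compound-treated NFkB-bla ME-180 cells in low-serum medium.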

[7] = target: Pyruvate kinase (Leishmania mexicana) (UniProt Q27686); assay: qHTS Validation Assay for Inhibitors of Leishmania Mexicana Pyruvate Kinase (AID 945)
Pyruvate kinase (Leishmania mexicana), sequence (Q27686 2-499 E452W): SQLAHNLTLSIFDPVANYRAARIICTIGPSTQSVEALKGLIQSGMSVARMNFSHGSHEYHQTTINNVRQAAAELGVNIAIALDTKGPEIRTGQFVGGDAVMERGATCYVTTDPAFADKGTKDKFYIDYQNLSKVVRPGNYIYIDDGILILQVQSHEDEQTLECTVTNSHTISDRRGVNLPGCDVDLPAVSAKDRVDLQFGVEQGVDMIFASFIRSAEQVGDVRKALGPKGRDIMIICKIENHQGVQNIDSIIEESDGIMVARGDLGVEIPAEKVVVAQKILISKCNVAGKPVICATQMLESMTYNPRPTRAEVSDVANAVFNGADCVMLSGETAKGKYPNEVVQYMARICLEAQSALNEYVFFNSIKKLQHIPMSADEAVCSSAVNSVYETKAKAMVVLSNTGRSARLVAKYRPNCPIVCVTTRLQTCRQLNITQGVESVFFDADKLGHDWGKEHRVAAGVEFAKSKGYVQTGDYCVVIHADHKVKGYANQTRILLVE
Procedure, shortened: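 LmPYK E451W 0.2 nM; 0.5 mM PEP, 0.1 mM ADP, 7 mM MgCl2, 50 mM KCl, imidazole pH 7.2, 0.01% Tween 20, 0.05% BSA; 1 h RT; PKLight luminescence; DMSO-normalized.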

[8] = target: Pyruvate kinase PKM (Homo sapiens) (UniProt P14618); assay: qHTS Assay for Activators of Human Muscle Pyruvate Kinase (AID 954; active = well fitted curve in the direction sought with a large enough effect, not every such curve was filed as active)
Pyruvate kinase PKM (Homo sapiens), sequence (P14618 whole entry, looked up): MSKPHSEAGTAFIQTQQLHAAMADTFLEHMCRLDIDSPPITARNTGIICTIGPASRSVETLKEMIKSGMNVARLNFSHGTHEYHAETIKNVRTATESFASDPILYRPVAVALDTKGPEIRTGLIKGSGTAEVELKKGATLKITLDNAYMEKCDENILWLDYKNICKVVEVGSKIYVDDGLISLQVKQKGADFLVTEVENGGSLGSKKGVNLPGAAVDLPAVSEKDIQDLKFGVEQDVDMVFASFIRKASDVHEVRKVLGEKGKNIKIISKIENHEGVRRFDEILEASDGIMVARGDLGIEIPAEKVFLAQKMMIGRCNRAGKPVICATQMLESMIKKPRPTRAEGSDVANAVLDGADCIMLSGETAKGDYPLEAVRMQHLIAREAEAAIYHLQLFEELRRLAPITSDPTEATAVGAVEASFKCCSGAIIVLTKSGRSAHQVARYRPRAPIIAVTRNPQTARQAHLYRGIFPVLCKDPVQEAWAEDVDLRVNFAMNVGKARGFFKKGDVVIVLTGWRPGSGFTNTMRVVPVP
Procedure, shortened: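 A coupled luminescent readout tracked ATP made from ADP by purified PKM2. Final conditions included 0.1 nM enzyme, PEP and ADP at 0.5 and 0.1 mM, pH 7.2 imidazole buffer with BSA, and a one-hour room-temperature reaction.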

[9] = target: Alpha-galactosidase (Coffea arabica) (UniProt Q42656); assay: Counterscreen for Glucocerebrosidase Inhibitors: qHTS Assay for Coffee Bean alpha-Galactosidase at pH 4.5 (AID 957)
Alpha-galactosidase (Coffea arabica), sequence (Q42656 whole entry, looked up): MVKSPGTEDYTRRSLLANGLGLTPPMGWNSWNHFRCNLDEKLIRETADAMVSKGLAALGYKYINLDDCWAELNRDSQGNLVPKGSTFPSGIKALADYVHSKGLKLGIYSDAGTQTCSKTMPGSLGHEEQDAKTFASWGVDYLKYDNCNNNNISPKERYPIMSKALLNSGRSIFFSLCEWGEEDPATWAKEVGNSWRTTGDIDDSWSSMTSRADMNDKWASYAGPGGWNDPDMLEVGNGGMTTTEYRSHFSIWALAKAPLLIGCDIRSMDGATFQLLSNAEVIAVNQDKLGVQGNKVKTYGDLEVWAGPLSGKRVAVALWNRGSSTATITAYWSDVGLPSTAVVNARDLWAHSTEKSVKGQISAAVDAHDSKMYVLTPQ
Procedure, shortened: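 Fluorogenic read-out: 4-methylumbelliferone at Ex 365/Em 440 nm after NaOH/glycine stop (pH 10). Enzyme 2 nM, 4-MU-alpha-galactoside 80 uM, citrate buffer pH 4.5, 20 min RT; normalized to no-enzyme and enzyme controls.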

[10] = target: Alpha-galactosidase A (Homo sapiens) (UniProt P06280); assay: Counterscreen for Glucocerebrosidase Inhibitors: qHTS Assay for Human alpha-Galactosidase at pH 4.5 (AID 992)
Alpha-galactosidase A (Homo sapiens), sequence (P06280 whole entry, looked up): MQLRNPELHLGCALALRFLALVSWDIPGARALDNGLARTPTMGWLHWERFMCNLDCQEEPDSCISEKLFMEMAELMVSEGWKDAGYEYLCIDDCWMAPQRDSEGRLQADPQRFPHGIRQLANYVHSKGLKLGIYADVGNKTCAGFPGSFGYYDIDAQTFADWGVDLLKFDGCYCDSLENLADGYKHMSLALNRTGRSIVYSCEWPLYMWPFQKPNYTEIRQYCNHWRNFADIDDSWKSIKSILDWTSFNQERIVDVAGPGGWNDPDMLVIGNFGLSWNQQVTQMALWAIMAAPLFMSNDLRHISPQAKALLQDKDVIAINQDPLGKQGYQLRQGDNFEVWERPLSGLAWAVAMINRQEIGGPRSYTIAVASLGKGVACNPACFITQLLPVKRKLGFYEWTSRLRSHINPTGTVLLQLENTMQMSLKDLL
Procedure, shortened: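 Citrate buffer pH 4.5, Tween-20 0.005%. Enzyme 2 nM, substrate 80 uM, 20 min RT. Stop pH 10. Fluorescence Ex 365/Em 440. AC50 by Hill fit.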

[11] = target: alpha-glucosidase (Oryza sativa, rice) (UniProt Q653V4); assay: Counterscreen for Glucocerebrosidase Inhibitors: qHTS Assay for Rice alpha-Glucosidase at pH 5.0 (AID 997)
Procedure, shortened: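 Endpoint fluorogenic assay at pH 5.0: compounds (0.7 nM to 77 uM) titrated against 4 nM rice enzyme and 400 uM 4-MU-alpha-glucoside for 20 min at room temperature; NaOH/glycine stop, read ex 365/em 440 nm, Hill-fitted AC50.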

[12] = target: Alpha-galactosidase (Coffea arabica) (UniProt Q42656); assay: Counterscreen for Glucocerebrosidase Inhibitors: qHTS Assay for Coffee Bean alpha-Galactosidase at pH 5.9 (AID 998)
Procedure, shortened: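 Fluorogenic 4-MU substrate hydrolysis, 80 uM substrate and 2 nM coffee bean alpha-galactosidase, pH 5.9 citrate buffer, 20 min at room temperature, then NaOH/glycine stop. Titration 0.7 nM–77 uM, normalized to no-enzyme and enzyme controls, AC50 via Hill equation.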

[13] = qHTS assay for small molecule antagonists of peroxisome proliferator-activated receptor delta signaling (AID 588535; active = well fitted inhibition curve with a large enough effect in the signal ratio, with a control signal flat, not every such curve was filed as active; the % refers to the signal ratio;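 as to max response: cells co-treated with a PPAR-delta agonist as stimulator during compound exposure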); details: HEK293T PPARd-UAS-bla, beta-lactamase FRET ratio, 18 h; 460 nm channel
Procedure, shortened: (§1)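 Antagonist-mode qHTS using GeneBLAzer PPAR-delta-UAS-bla HEK293T cells; compound exposure 18 hrs at 37 C over a titration. Ratiometric CCF4 fluorescence at 460/530 nm; concentration-response points fitted to the Hill equation.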

[14] = target: Peroxisome proliferator-activated receptor delta (Homo sapiens) (UniProt Q03181); assay: as above
Peroxisome proliferator-activated receptor delta (Homo sapiens), sequence (Q03181 whole entry, looked up): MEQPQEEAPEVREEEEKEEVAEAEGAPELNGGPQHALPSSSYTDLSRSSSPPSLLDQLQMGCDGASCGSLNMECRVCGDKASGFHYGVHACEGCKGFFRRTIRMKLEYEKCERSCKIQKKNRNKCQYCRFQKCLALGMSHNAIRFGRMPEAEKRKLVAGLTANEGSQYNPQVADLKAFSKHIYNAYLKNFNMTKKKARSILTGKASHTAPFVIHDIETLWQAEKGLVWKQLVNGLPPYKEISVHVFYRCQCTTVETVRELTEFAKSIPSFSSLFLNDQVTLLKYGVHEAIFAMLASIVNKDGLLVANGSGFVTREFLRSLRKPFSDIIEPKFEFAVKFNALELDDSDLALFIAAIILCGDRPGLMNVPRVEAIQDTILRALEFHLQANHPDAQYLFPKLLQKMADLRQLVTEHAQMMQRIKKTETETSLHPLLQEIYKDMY
Procedure, shortened: as §1

AS120 = assay: qHTS profiling for inhibitors of Plasmodium falciparum proliferation (AID 504749); also: nearly all actives have a fitted effect of over 60% in size; details: P. falciparum in erythrocytes, SYBR Green DNA, 72 h; series mostly up to 28.7 µM
Procedure, shortened: (§2)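 In a 72 h erythrocytic culture (37 C, humidified, 5% CO2) at 2.5% hematocrit and 0.3% starting parasitemia, compounds were tested; SYBR Green I in detergent lysis buffer stained parasite DNA overnight.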

ATS189 = assay: as above; details: P. falciparum in erythrocytes, SYBR Green DNA, 72 h; series mostly up to 28.7 µM
Procedure, shortened: as §2

CP191 = assay: as above; details: P. falciparum in erythrocytes, SYBR Green DNA, 72 h; series mostly up to 28.7 µM
Procedure, shortened: as §2

CP203 = assay: as above; details: P. falciparum in erythrocytes, SYBR Green DNA, 72 h; series mostly up to 28.7 µM
Procedure, shortened: as §2

CP291 = assay: as above; details: P. falciparum in erythrocytes, SYBR Green DNA, 72 h; series mostly up to 28.7 µM
Procedure, shortened: as §2

TAB113 = assay: as above; details: P. falciparum in erythrocytes, SYBR Green DNA, 72 h; series mostly up to 28.7 µM
Procedure, shortened: as §2

Oc1cc[c]([Hg][Cl])cc1
Potency [1]: 2.24 µM (active)

CN1CC[C@@]23CCCC[C@@H]2[C@@H]1Cc1ccc(O)cc13
outcome [2]: inactive | outcome [3]: inactive | Potency [4]: inactive | outcome [5]: inactive | Potency [6]: inactive | outcome [7]: inactive | outcome [8]: inactive | outcome [9]: inactive | outcome [10]: inactive | outcome [11]: inactive | outcome [12]: inactive

CCOc1cc(C=O)ccc1O
max response [13]: -4.7% | outcome [14]: inactive

C[N+](C)(C)CC(=O)[O-]
Potency (AS120): inactive | Potency (ATS189): inactive | Potency (CP191): inactive | Potency (CP203): inactive | Potency (CP291): inactive | Potency (TAB113): inactive
